Laboratory results published in PubChem BioAssay (NCI).
The panel holds about 79,000 compounds, 15% with a hit somewhere; the sample as a whole holds those more often. Unmarked numbers belong to inactive results. Activity calls are given as the source filed them. Rule as the data show it: active = growth inhibition above about 70%; inactive = the rest.

Columns and labels:
[1] = NCI Yeast Anticancer Drug Screen. Data for the rad52 strain (AID 147);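 also: 0% = growth of vehicle-treated control cultures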; settings: S. cerevisiae rad52 mutant growth inhibition, hits give high values
In short: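 Growth of repair-deficient yeast cells was compared between compound-treated and vehicle-treated cultures to give percent inhibition.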

[2] = NCI Yeast Anticancer Drug Screen. Data for the rad50EPP+ strain (AID 151);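 also: 0% = growth of vehicle-treated control cultures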; settings: S. cerevisiae rad50 mutant strain, hits give high values
In short: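 Measured: growth inhibition of rad50EPP+ yeast. Reference: vehicle-treated controls. Screen uses strains with defined genetic alterations in DNA damage repair or cell cycle control.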

[3] = NCI Yeast Anticancer Drug Screen. Data for the mgt1 strain (AID 153); settings: S. cerevisiae mgt1 mutant growth inhibition, hits give high values
In short: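 Compounds were applied to mgt1 mutant yeast, and growth was then compared against vehicle-treated control cultures to give percent inhibition.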

[4] = NCI Yeast Anticancer Drug Screen. Data for the rad50 strain (AID 155);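 also: 0% = growth of vehicle-only cultures of the same strain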; settings: S. cerevisiae rad50 strain growth inhibition, hits give high values
In short: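 Compounds were tested on a yeast strain with an engineered DNA damage repair alteration; the reported value is growth inhibition normalised to vehicle treatment.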

[5] = NCI Yeast Anticancer Drug Screen. Data for the mec2-1 strain (AID 157); settings: S. cerevisiae mec2-1 strain, hits give high values
In short: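 Compounds were applied to mec2-1 yeast cells. Their growth was then compared with that of vehicle-treated cultures to give growth inhibition.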

[6] = NCI Yeast Anticancer Drug Screen. Data for the rad14 strain (AID 159);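 also: 0% = growth of vehicle-treated control cultures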; settings: S. cerevisiae rad14 strain growth inhibition, hits give high values
In short: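 Compound-treated yeast with a defined DNA-repair lesion; growth inhibition normalised to vehicle-treated cultures.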

[7] = NCI Yeast Anticancer Drug Screen. Data for the sgs1 mgt1 strain (AID 161);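 also: 0% = growth of cultures given vehicle only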; settings: S. cerevisiae sgs1 mgt1 strain, hits give high values
In short: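 Growth of a repair-deficient yeast mutant was monitored after compound treatment and expressed as inhibition relative to vehicle-treated cultures.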

[8] = NCI Yeast Anticancer Drug Screen. Data for the CLN2oe strain (AID 163);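 also: 0% = growth of vehicle-only control cultures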; settings: S. cerevisiae CLN2oe strain, hits give high values
In short: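 Cells of an engineered yeast line with disturbed cell-cycle regulation are treated with compound. Inhibition of growth is then calculated relative to the vehicle-treated reference.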

[9] = NCI Yeast Anticancer Drug Screen. Data for the cln2 rad14 strain (AID 165);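 also: 0% = growth equal to vehicle treated cultures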; settings: S. cerevisiae cln2 rad14 strain, hits give high values
In short: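 Strain: cln2 rad14 yeast, altered in cell cycle control and DNA damage repair. Read-out: growth inhibition vs vehicle.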

[10] = NCI Yeast Anticancer Drug Screen. Data for the bub3 strain (AID 167); settings: S. cerevisiae bub3 mutant strain, hits give high values
In short: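 Growth of a checkpoint-deficient yeast mutant is measured after compound exposure. Values represent inhibition relative to vehicle.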

[11] = NCI Yeast Anticancer Drug Screen. Data for the wt2 strain (AID 169);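 also: 0% = growth of vehicle-treated yeast cultures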; settings: S. cerevisiae wt2 strain growth inhibition, hits give high values
In short: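 Growth of compound-treated yeast is measured and expressed as inhibition relative to vehicle-only controls.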

[12] = NCI Yeast Anticancer Drug Screen. Data for the mlh1 strain (AID 171);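 also: 0% = growth of vehicle-treated control cultures of the same strain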; settings: S. cerevisiae mlh1 strain growth inhibition, hits give high values
In short: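 Test agents were incubated with yeast bearing a defined DNA damage repair or cell cycle control alteration; values are growth inhibition normalised to vehicle-treated cultures.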

[13] = NCI Yeast Anticancer Drug Screen. Data for the mlh1 rad18 strain (AID 175); settings: S. cerevisiae mlh1 rad18 strain growth inhibition, hits give high values
In short: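 A repair-deficient yeast strain is exposed to test compound, and growth is scored relative to vehicle-treated controls.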

[14] = NCI Yeast Anticancer Drug Screen. Data for the rad18 strain (AID 177); settings: S. cerevisiae rad18 mutant growth inhibition, hits give high values
In short: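 DNA-repair-defective yeast; compound treatment; growth inhibition scored against vehicle.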

[15] = NCI Yeast Anticancer Drug Screen. Data for the wt1 strain (AID 149);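 also: 0% = growth of vehicle-treated wt1 cultures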; settings: S. cerevisiae wt1 strain (SPY 50644) growth inhibition, hits give high values
In short: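 Readout: yeast growth inhibition, normalised to vehicle controls, in the wt1 strain exposed to test compounds.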

[16] = NCI Yeast Anticancer Drug Screen. Data for the sgs1 strain (AID 173);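 also: 0% = growth of vehicle-only control cultures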; settings: S. cerevisiae sgs1 mutant, hits give high values
In short: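 Strain with an altered DNA repair or cell cycle pathway exposed to compound. Growth then measured. Value = inhibition versus vehicle control.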

[17] = at 5.0 µM (retest, dose inferred, filed as 0.5)
[18] = at 50.0 µM (retest, dose inferred, filed as 5.0)

For `CC(=O)C1(O)Cc2c(O)c3c(c(O)c2C(OC2CC(N)C(O)C(C)O2)C1)C(=O)c1ccccc1C3=O` (stereo not given), the growth inhibition ([1]; at 1.2 µM) was 82% (active), the growth inhibition ([1]; at 3.7 µM) was 92% (active) and the growth inhibition ([1]; at 11.0 µM) was 95% (active). For the same molecule, the growth inhibition ([1]; at 33.0 µM) was 96% (active), the growth inhibition ([1]; at 100.0 µM) was 97% (active) and the growth inhibition ([2]; at 1.2 µM) was 55%. The growth inhibition ([2]; at 3.7 µM) was 92% (active), the growth inhibition ([2]; at 11.0 µM) was 97% (active) and the growth inhibition ([2]; at 33.0 µM) was 98% (active). For the same molecule, the growth inhibition ([2]; at 100.0 µM) was 98% (active), the growth inhibition ([3]; at 1.2 µM) was 4% and the growth inhibition ([3]; at 3.7 µM) was 45%. The growth inhibition ([3]; at 11.0 µM) was 92% (active), the growth inhibition ([3]; at 33.0 µM) was 97% (active) and the growth inhibition ([3]; at 100.0 µM) was 98% (active). The growth inhibition ([4]; at 1.2 µM) was 86% (active), the growth inhibition ([4]; at 3.7 µM) was 92% (active) and the growth inhibition [4, 17] was 24%. For the same molecule, the growth inhibition ([4]; at 11.0 µM) was 94% (active), the growth inhibition ([4]; at 33.0 µM) was 97% (active) and the growth inhibition [4, 18] was 85% (active). For the same molecule, the growth inhibition ([4]; at 50.0 µM) was 89.4% (active), the growth inhibition ([4]; at 100.0 µM) was 98% (active) and the growth inhibition ([5]; at 1.2 µM) was 15%. For the same molecule, the growth inhibition ([5]; at 3.7 µM) was 50%, the growth inhibition [5, 17] was -32% and the growth inhibition ([5]; at 11.0 µM) was 90% (active). The growth inhibition ([5]; at 33.0 µM) was 95% (active), the growth inhibition [5, 18] was 47% and the growth inhibition ([5]; at 50.0 µM) was 92.9% (active). The growth inhibition ([5]; at 100.0 µM) was 98% (active), the growth inhibition ([6]; at 1.2 µM) was -4% and the growth inhibition ([6]; at 3.7 µM) was 33%. For the same molecule, the growth inhibition ([6]; at 11.0 µM) was 89% (active), the growth inhibition ([6]; at 33.0 µM) was 96% (active) and the growth inhibition ([6]; at 100.0 µM) was 97% (active). For the same molecule, the growth inhibition [7, 17] was -25%, the growth inhibition [7, 18] was 65% and the growth inhibition ([7]; at 50.0 µM) was 91% (active). The growth inhibition ([8]; at 1.2 µM) was -1%, the growth inhibition ([8]; at 3.7 µM) was 46% and the growth inhibition ([8]; at 11.0 µM) was 93% (active). The growth inhibition ([8]; at 33.0 µM) was 98% (active), the growth inhibition ([8]; at 100.0 µM) was 99% (active) and the growth inhibition [9, 17] was -15%. For the same molecule, the growth inhibition [9, 18] was 41%, the growth inhibition ([9]; at 50.0 µM) was 87.9% (active) and the growth inhibition ([10]; at 1.2 µM) was -7%. The growth inhibition ([10]; at 3.7 µM) was 8%, the growth inhibition [10, 17] was -42% and the growth inhibition ([10]; at 11.0 µM) was 91% (active). For the same molecule, the growth inhibition ([10]; at 33.0 µM) was 97% (active), the growth inhibition [10, 18] was 16% and the growth inhibition ([10]; at 50.0 µM) was 90.2% (active). The growth inhibition ([10]; at 100.0 µM) was 98% (active), the growth inhibition ([11]; at 1.2 µM) was 2% and the growth inhibition ([11]; at 3.7 µM) was 27%. The growth inhibition ([11]; at 11.0 µM) was 93% (active), the growth inhibition ([11]; at 33.0 µM) was 98% (active) and the growth inhibition ([11]; at 100.0 µM) was 99% (active). The growth inhibition ([12]; at 1.2 µM) was 1%, the growth inhibition ([12]; at 3.7 µM) was 22% and the growth inhibition ([12]; at 11.0 µM) was 90% (active). For the same molecule, the growth inhibition ([12]; at 33.0 µM) was 96% (active), the growth inhibition ([12]; at 100.0 µM) was 98% (active) and the growth inhibition [13, 17] was -33%. The growth inhibition [13, 18] was 54%, the growth inhibition ([14]; at 1.2 µM) was 1% and the growth inhibition ([14]; at 3.7 µM) was 60%. For the same molecule, the growth inhibition ([14]; at 11.0 µM) was 94% (active), the growth inhibition ([14]; at 33.0 µM) was 96% (active) and the growth inhibition ([14]; at 100.0 µM) was 98% (active).
For `CC1=CC2C(C(C)C)CC1C1C(=O)OC(=O)C21` (stereo not given), the growth inhibition ([1]; at 1.2 µM) was -12%, the growth inhibition ([1]; at 3.7 µM) was -14% and the growth inhibition ([1]; at 11.0 µM) was -2%. For the same molecule, the growth inhibition ([1]; at 33.0 µM) was 20%, the growth inhibition ([1]; at 100.0 µM) was 71% (active) and the growth inhibition ([15]; at 1.2 µM) was -5%. It also gave a growth inhibition ([15]; at 3.7 µM) of 0%, a growth inhibition ([15]; at 11.0 µM) of 6% and a growth inhibition ([15]; at 33.0 µM) of 13%. For the same molecule, the growth inhibition ([15]; at 100.0 µM) was 51%, the growth inhibition ([4]; at 1.2 µM) was -13% and the growth inhibition ([4]; at 3.7 µM) was -16%. For the same molecule, the growth inhibition [4, 17] was -127%, the growth inhibition ([4]; at 11.0 µM) was -12% and the growth inhibition ([4]; at 33.0 µM) was 24%. The growth inhibition [4, 18] was 83% (active), the growth inhibition ([4]; at 50.0 µM) was 86.7% (active) and the growth inhibition ([4]; at 100.0 µM) was 81% (active). For the same molecule, the growth inhibition ([5]; at 1.2 µM) was -1%, the growth inhibition ([5]; at 3.7 µM) was 0% and the growth inhibition [5, 17] was -42%. The growth inhibition ([5]; at 11.0 µM) was -2%, the growth inhibition ([5]; at 33.0 µM) was 2% and the growth inhibition [5, 18] was 86% (active). For the same molecule, the growth inhibition ([5]; at 50.0 µM) was 76.5% (active), the growth inhibition ([5]; at 100.0 µM) was 37% and the growth inhibition ([6]; at 1.2 µM) was -2%. For the same molecule, the growth inhibition ([6]; at 3.7 µM) was 4%, the growth inhibition ([6]; at 11.0 µM) was 13% and the growth inhibition ([6]; at 33.0 µM) was 24%. For the same molecule, the growth inhibition ([6]; at 100.0 µM) was 78% (active), the growth inhibition [7, 17] was -60% and the growth inhibition [7, 18] was 25%. For the same molecule, the growth inhibition ([7]; at 50.0 µM) was 13.6%, the growth inhibition ([8]; at 1.2 µM) was -7% and the growth inhibition ([8]; at 3.7 µM) was -11%. For the same molecule, the growth inhibition ([8]; at 11.0 µM) was -10%, the growth inhibition ([8]; at 33.0 µM) was -9% and the growth inhibition ([8]; at 100.0 µM) was 16%. It also gave a growth inhibition [9, 17] of -53%, a growth inhibition [9, 18] of 47% and a growth inhibition ([9]; at 50.0 µM) of 13.4%. It also gave a growth inhibition ([10]; at 1.2 µM) of -6%, a growth inhibition ([10]; at 3.7 µM) of -6% and a growth inhibition [10, 17] of -71%. It also gave a growth inhibition ([10]; at 11.0 µM) of -9%, a growth inhibition ([10]; at 33.0 µM) of -6% and a growth inhibition [10, 18] of 66%. For the same molecule, the growth inhibition ([10]; at 50.0 µM) was 70.8% (active), the growth inhibition ([10]; at 100.0 µM) was 50% and the growth inhibition ([11]; at 1.2 µM) was -8%. It also gave a growth inhibition ([11]; at 3.7 µM) of -2%, a growth inhibition ([11]; at 11.0 µM) of 11% and a growth inhibition ([11]; at 33.0 µM) of 36%. For the same molecule, the growth inhibition ([11]; at 100.0 µM) was 86% (active), the growth inhibition ([12]; at 1.2 µM) was -16% and the growth inhibition ([12]; at 3.7 µM) was -7%. The growth inhibition ([12]; at 11.0 µM) was -6%, the growth inhibition ([12]; at 33.0 µM) was 10% and the growth inhibition ([12]; at 100.0 µM) was 56%. The growth inhibition ([16]; at 1.2 µM) was -14%, the growth inhibition ([16]; at 3.7 µM) was -10% and the growth inhibition ([16]; at 11.0 µM) was 7%. For the same molecule, the growth inhibition ([16]; at 33.0 µM) was 27%, the growth inhibition ([16]; at 100.0 µM) was 88% (active) and the growth inhibition [13, 17] was -140%. The growth inhibition [13, 18] was 77% (active), the growth inhibition ([13]; at 50.0 µM) was 76.4% (active) and the growth inhibition ([14]; at 1.2 µM) was -9%. The growth inhibition ([14]; at 3.7 µM) was -6%, the growth inhibition ([14]; at 11.0 µM) was -6% and the growth inhibition ([14]; at 33.0 µM) was 3%. It also gave a growth inhibition ([14]; at 100.0 µM) of 69%.
